Experimental data: paper PMC7862700, “An all-to-all approach to the identification of sequence-specific readers for epigenetic DNA modifications on cytosine”

Columns and labels:
Assay in all cases: DAPPL (digital affinity profiling via proximity ligation, sequencing); 10 mM Tris-HCl pH 7.5, 50 mM NaCl, 1 mM DTT, 4% glycerol, room temperature, 30 min; GST-TFs on glutathione beads, 16-mer random dsDNA library, 0.1% formaldehyde crosslink after washing; high values mean tight binding
FEV = target: T1, FEV (Homo sapiens, UniProt Q99581 1-238); conditions: protein: recombinant; tags: N-terminal GST; dsDNA, one strand shown
T1 sequence: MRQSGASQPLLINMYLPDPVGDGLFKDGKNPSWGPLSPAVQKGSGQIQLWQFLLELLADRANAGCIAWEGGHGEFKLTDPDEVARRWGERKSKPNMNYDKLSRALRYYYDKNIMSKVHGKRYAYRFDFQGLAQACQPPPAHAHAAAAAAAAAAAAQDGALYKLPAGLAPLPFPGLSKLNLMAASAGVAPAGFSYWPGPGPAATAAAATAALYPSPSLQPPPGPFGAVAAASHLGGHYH
In short: (§1)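 Binding signal is each hexamer's read frequency for a factor divided by its frequency in the tag-only sample. The factors were GST-fused human transcription factors from yeast, captured on glutathione beads, DNA-barcoded and pooled with that sample. Pools were incubated with 200 nmole of a random double-stranded 16-mer DNA library in Tris/NaCl/DTT/glycerol buffer at room temperature for 30 min, then washed, crosslinked with 0.1% formaldehyde, proximity-ligated with BsaI/T4 ligase (1 h, 37 °C), PCR-amplified and sequenced on an Illumina NextSeq500.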

ETV5 = ETV5 (Homo sapiens, UniProt P41161 1-510); conditions: protein: recombinant; tags: N-terminal GST; dsDNA, one strand shown
ETV5, sequence (P41161 whole entry): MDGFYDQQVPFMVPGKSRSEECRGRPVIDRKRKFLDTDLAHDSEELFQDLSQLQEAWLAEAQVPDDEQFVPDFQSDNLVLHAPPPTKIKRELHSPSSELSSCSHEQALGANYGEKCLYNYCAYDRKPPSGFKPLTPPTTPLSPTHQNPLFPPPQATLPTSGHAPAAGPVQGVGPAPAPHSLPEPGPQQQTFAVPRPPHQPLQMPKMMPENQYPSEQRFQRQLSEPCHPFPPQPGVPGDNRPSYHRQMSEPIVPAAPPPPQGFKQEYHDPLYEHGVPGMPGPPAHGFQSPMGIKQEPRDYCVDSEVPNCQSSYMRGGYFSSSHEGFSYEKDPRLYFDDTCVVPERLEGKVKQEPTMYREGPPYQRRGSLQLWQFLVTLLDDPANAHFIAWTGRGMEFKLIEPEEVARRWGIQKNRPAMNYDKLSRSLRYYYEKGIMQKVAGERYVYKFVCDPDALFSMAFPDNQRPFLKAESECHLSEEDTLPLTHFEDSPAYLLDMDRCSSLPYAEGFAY
In short: as §1

HSF1 = HSF1 (Homo sapiens, UniProt Q00613 1-529); conditions: protein: recombinant; tags: N-terminal GST; chain copies: 3; dsDNA, one strand shown
HSF1, sequence (Q00613 whole entry): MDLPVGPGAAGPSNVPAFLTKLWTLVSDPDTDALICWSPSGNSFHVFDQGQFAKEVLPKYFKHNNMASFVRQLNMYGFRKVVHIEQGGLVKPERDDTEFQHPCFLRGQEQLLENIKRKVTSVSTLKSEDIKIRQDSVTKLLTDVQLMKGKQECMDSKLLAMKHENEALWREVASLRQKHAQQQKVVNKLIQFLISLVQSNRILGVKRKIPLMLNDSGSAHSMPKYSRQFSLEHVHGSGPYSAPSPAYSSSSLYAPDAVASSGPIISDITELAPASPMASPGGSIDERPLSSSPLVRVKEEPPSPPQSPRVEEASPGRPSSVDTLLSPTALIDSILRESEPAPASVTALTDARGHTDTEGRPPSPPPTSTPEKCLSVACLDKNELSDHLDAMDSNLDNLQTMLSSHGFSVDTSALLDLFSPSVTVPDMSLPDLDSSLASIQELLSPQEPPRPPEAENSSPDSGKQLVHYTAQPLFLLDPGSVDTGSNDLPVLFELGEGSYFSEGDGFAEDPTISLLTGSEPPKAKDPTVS
In short: as §1

ELK4 = target: T2, ELK4 (Homo sapiens, UniProt P28324-2 1-405); conditions: protein: recombinant; tags: N-terminal GST; dsDNA, one strand shown
T2 sequence: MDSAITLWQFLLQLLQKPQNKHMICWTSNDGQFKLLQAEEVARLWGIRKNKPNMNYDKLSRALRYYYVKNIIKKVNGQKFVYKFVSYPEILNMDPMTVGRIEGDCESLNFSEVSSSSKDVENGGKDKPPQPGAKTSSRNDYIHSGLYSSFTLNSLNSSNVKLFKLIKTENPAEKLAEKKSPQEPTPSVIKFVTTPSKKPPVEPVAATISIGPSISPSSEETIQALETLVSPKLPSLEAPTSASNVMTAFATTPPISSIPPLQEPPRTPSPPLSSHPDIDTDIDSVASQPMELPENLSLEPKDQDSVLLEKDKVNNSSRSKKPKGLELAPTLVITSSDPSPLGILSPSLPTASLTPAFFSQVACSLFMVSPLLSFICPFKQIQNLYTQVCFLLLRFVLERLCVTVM
In short: as §1

ETV2 = target: T3, ETV2 (Homo sapiens, UniProt O00321 1-342); conditions: protein: recombinant; tags: N-terminal GST; dsDNA, one strand shown
T3 sequence: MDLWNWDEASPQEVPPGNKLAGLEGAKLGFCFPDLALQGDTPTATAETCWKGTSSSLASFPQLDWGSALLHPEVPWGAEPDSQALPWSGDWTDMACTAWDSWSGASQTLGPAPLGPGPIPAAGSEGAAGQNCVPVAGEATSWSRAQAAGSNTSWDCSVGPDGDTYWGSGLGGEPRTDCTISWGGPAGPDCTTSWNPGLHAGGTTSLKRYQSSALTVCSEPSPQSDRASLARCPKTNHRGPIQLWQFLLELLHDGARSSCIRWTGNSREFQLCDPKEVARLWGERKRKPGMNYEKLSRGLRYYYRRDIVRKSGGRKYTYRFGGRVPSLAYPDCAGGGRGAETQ
In short: as §1

ELF3 = target: T4, ELF3 (Homo sapiens, UniProt P78545 1-371); conditions: protein: recombinant; tags: N-terminal GST; dsDNA, one strand shown
T4 sequence: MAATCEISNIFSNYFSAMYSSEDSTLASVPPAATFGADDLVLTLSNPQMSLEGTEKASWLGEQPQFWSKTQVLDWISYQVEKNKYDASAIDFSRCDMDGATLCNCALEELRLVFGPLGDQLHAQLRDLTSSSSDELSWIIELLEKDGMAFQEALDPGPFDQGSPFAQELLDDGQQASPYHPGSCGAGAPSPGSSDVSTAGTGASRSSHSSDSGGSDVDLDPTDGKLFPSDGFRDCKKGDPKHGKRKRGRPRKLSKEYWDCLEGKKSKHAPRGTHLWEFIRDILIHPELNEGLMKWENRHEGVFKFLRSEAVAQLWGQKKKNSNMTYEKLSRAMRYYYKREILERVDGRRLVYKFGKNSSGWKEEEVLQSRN
In short: as §1

CRX = CRX (Homo sapiens, UniProt O43186 1-299); conditions: protein: recombinant; tags: N-terminal GST; dsDNA, one strand shown
CRX, sequence (O43186 whole entry): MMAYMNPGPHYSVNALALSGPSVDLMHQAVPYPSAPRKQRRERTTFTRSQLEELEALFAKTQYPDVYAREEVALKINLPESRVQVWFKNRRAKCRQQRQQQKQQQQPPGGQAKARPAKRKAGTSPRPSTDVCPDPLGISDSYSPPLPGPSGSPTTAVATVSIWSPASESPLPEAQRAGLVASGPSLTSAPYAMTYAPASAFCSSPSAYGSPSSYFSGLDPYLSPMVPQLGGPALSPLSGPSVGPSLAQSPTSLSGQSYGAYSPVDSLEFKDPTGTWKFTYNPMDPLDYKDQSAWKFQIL
In short: as §1

ETV1 = ETV1 (Homo sapiens, UniProt P50549 1-477); conditions: protein: recombinant; tags: N-terminal GST; dsDNA, one strand shown
ETV1, sequence (P50549 whole entry): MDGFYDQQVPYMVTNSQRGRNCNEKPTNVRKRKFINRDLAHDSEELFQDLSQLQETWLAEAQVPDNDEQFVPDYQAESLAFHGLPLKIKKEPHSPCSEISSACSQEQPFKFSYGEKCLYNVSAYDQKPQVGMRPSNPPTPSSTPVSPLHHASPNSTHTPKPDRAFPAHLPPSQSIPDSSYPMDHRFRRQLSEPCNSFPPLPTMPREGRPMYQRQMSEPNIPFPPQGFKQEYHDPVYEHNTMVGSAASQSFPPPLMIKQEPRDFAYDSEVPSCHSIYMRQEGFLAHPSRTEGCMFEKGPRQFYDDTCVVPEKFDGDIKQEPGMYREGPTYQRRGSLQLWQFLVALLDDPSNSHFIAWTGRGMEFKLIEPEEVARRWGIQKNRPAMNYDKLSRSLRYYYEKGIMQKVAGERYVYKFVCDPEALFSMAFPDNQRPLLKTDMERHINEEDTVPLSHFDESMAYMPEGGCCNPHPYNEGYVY
In short: as §1

ERF = target: T5, ERF (Homo sapiens, UniProt P50548 1-548); conditions: protein: recombinant; tags: N-terminal GST; dsDNA, one strand shown
T5 sequence: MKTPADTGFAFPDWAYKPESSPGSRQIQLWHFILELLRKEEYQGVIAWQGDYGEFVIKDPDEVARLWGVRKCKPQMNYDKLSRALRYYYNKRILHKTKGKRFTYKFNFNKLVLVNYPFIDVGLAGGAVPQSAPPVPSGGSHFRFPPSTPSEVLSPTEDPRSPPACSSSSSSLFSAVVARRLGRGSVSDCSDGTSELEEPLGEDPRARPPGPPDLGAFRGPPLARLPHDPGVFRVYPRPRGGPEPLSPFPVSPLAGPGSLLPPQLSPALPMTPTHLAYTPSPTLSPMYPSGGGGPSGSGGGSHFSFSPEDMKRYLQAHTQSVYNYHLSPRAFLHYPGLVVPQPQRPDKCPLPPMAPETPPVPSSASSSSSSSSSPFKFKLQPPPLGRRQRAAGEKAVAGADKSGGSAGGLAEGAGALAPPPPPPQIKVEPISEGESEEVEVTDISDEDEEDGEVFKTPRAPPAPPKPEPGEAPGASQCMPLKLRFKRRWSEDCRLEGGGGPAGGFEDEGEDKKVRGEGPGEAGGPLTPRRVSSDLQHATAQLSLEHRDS
In short: as §1

ETV3L = target: T6, ETV3L (Homo sapiens, UniProt Q6ZN32 1-361); conditions: protein: recombinant; tags: N-terminal GST; dsDNA, one strand shown
T6 sequence: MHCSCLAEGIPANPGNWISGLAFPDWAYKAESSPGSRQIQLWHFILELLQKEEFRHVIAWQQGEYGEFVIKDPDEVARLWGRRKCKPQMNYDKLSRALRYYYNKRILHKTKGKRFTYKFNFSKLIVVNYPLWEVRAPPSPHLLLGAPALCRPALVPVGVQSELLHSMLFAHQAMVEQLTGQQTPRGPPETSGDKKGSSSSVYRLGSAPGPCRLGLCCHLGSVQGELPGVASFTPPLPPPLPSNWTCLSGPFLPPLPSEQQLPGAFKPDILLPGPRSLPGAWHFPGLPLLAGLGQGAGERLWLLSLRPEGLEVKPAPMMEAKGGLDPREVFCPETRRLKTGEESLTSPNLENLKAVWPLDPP
In short: as §1

ETS2 = target: T7, ETS2 (Homo sapiens, UniProt P15036 1-469); conditions: protein: recombinant; tags: N-terminal GST; dsDNA, one strand shown
T7 sequence: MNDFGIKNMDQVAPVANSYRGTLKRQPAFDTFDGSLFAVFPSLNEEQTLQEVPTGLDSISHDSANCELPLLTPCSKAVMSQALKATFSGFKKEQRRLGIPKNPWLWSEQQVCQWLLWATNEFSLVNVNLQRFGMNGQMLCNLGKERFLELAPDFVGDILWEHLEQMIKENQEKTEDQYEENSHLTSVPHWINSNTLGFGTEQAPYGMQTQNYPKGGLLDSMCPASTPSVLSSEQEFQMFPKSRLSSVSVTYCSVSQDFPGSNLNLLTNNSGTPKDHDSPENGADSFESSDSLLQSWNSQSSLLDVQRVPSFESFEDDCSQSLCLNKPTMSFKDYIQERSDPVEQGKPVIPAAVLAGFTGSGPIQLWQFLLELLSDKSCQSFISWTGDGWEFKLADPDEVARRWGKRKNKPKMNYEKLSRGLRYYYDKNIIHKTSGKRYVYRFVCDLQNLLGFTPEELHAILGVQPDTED
In short: as §1

SPDEF = target: T8, SPDEF (Homo sapiens, UniProt O95238 1-335); conditions: protein: recombinant; tags: N-terminal GST; dsDNA, one strand shown
T8 sequence: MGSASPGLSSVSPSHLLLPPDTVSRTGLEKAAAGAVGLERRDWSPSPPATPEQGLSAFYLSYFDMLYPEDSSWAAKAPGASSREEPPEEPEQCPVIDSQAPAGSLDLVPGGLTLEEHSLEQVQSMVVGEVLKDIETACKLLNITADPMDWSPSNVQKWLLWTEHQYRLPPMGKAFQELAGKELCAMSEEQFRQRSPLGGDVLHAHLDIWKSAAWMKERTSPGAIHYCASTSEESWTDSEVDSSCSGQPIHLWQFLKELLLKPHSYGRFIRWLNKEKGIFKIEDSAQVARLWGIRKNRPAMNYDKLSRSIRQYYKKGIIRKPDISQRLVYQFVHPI
In short: as §1

ETV3 = target: T9, ETV3 (Homo sapiens, UniProt P41162-2 1-143); conditions: protein: recombinant; tags: N-terminal GST; dsDNA, one strand shown
T9 sequence: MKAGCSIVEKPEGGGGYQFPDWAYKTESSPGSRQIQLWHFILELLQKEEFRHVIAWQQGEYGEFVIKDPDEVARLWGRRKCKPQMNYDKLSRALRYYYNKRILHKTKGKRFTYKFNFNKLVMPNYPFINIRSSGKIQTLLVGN
In short: as §1

ETV6 = ETV6 (Homo sapiens, UniProt P41212 1-452); conditions: protein: recombinant; tags: N-terminal GST; dsDNA, one strand shown
ETV6, sequence (P41212 whole entry): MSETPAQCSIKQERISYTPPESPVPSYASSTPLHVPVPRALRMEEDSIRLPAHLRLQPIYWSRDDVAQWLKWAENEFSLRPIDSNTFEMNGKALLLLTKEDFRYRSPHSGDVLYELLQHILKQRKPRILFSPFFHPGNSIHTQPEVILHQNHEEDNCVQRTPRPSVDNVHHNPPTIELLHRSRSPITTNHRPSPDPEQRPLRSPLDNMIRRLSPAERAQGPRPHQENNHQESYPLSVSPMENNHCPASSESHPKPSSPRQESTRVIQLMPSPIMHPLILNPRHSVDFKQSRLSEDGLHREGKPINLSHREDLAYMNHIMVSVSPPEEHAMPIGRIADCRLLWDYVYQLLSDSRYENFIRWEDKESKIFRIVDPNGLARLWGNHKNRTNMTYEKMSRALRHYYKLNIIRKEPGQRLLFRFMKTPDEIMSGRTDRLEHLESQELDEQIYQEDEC
In short: as §1

ELF4 = ELF4 (Homo sapiens, UniProt Q99607 1-663); conditions: protein: recombinant; tags: N-terminal GST; dsDNA, one strand shown
ELF4, sequence (Q99607 whole entry): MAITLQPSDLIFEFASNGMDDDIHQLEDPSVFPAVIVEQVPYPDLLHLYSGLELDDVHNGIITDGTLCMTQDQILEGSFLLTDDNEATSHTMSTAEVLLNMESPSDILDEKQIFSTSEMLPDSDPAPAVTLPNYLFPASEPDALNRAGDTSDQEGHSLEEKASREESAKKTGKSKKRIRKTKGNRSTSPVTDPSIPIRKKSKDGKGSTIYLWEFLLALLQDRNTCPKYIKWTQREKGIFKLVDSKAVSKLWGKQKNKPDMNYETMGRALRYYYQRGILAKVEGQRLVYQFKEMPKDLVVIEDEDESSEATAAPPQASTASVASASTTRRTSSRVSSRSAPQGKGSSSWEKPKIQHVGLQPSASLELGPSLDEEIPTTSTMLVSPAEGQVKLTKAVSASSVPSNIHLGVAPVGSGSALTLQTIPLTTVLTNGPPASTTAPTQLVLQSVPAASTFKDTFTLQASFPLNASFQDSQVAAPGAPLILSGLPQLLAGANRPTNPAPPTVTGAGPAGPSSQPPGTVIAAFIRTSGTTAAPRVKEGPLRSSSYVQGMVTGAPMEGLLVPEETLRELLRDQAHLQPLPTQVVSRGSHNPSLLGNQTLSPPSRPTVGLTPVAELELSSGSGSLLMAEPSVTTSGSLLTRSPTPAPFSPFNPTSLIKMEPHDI
In short: as §1

ETV7 = target: T10, ETV7 (Homo sapiens, UniProt Q9Y603 1-341); conditions: protein: recombinant; tags: N-terminal GST; dsDNA, one strand shown
T10 sequence: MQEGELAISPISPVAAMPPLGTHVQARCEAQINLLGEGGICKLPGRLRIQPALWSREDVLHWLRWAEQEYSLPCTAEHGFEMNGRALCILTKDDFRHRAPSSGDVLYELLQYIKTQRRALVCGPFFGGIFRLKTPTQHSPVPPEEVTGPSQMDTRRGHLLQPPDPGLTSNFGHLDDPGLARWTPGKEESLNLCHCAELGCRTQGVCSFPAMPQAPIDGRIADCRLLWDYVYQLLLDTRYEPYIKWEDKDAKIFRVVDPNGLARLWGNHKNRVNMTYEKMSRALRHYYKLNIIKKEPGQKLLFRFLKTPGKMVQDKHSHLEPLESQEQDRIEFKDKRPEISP
In short: as §1

Sequence | binding signal (FEV) | binding signal (ETV5) | binding signal (HSF1) | binding signal (ELK4) | binding signal (ETV2) | binding signal (ELF3) | binding signal (CRX) | binding signal (ETV1) | binding signal (ERF) | binding signal (ETV3L) | binding signal (ETS2) | binding signal (SPDEF) | binding signal (ETV3) | binding signal (ETV6) | binding signal (ELF4) | binding signal (ETV7)
TAGTGC | 1.02 fold enrichment (6-mer frequency, TF over GST control) | 1.08 fold enrichment (6-mer frequency, TF over GST control) | 1.02 fold enrichment (6-mer frequency, TF over GST control) | 1.04 fold enrichment (6-mer frequency, TF over GST control) | 1.02 fold enrichment (6-mer frequency, TF over GST control) | 1.03 fold enrichment (6-mer frequency, TF over GST control) | 1.16 fold enrichment (6-mer frequency, TF over GST control) | 1.09 fold enrichment (6-mer frequency, TF over GST control) | 1.12 fold enrichment (6-mer frequency, TF over GST control) | 1.05 fold enrichment (6-mer frequency, TF over GST control) | 1.08 fold enrichment (6-mer frequency, TF over GST control) | 1.06 fold enrichment (6-mer frequency, TF over GST control) | 1.05 fold enrichment (6-mer frequency, TF over GST control) | 1.12 fold enrichment (6-mer frequency, TF over GST control) |  | 
TATCAA |  | 1.03 fold enrichment (6-mer frequency, TF over GST control) | 1.01 fold enrichment (6-mer frequency, TF over GST control) | 1.09 fold enrichment (6-mer frequency, TF over GST control) | 1.11 fold enrichment (6-mer frequency, TF over GST control) |  | 1.21 fold enrichment (6-mer frequency, TF over GST control) | 1.01 fold enrichment (6-mer frequency, TF over GST control) | 1.08 fold enrichment (6-mer frequency, TF over GST control) | 1.06 fold enrichment (6-mer frequency, TF over GST control) | 1.05 fold enrichment (6-mer frequency, TF over GST control) |  | 1.04 fold enrichment (6-mer frequency, TF over GST control) |  | 1.03 fold enrichment (6-mer frequency, TF over GST control) | 1.09 fold enrichment (6-mer frequency, TF over GST control)
